Sampled rows, rich in hits. Any-hit rate of the full collection: about 3.3%.
Casp6 inh: human caspase-6 inhibitors, primary screen, biochemical, VEID-R110 fluorescence, single point, set 2. purified caspase-6, Z-VEID-R110 cleavage fluorescence. inhibition, % at 12.5 µM. hit rate 0.53% among 350,000. AID 686996, 2013;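 active = mean inhibition across replicates at least about 35%, with every replicate also reaching that limit, limit read from the data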
Target sequence (P55212 24-179 limits assumed): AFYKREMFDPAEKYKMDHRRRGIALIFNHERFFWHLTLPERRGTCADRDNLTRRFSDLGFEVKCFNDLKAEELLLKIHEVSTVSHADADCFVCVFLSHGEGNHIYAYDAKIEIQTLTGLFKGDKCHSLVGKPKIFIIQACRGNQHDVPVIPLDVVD
Target sequence (P55212 194-293 limits assumed): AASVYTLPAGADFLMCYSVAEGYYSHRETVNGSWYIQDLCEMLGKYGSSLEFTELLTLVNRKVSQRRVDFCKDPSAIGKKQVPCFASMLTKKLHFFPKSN
FGF22 binding: binders of human FGF22 protein, primary screen, FGF22 synaptogenesis inhibitor project, biophysical, thermal shift, single point; Fibroblast growth factor 22 (Homo sapiens), Q9HCT0; recombinant FGF22 thermal shift, SYPRO orange fluorescence; percent of sucrose octasulfate shift, DMSO zero; activity (Tm shift, normalised), % at 9.99 µM; hit rate 1.5% among 340,000; AID 651658, 2012;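 active = mean Tm shift, scaled 0 neutral to 100 positive control, at about 1.3% or above, every replicate too, limit read from the data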
Target sequence (Q9HCT0 whole entry, looked up): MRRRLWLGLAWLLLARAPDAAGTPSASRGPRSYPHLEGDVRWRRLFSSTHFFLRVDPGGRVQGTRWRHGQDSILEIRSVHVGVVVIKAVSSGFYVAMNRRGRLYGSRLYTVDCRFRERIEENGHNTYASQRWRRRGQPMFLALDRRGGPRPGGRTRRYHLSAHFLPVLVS
INS-1E GSIS act: GLuc luminescence reporter in INS-1E cells, primary screen for activators of glucose-dependent secretion of insulin. INS-1E GLuc reporter insulin secretion, 2-3 h. activation, % at 16.6 µM. hit rate 0.61% among 370,000. AID 743287, 2014;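 active = lowest replicate activation of at least 40%, so every replicate reaches that level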
SIRT5 inh: SIRT5 desuccinylase inhibitors, primary screen, biochemical, fluorescence imaging, single point, set 5. NAD-dependent protein deacylase sirtuin-5, mitochondrial (Homo sapiens), Q9NXA8. Purified SirT5, succinyl-peptide AMC, trypsin-coupled fluorescence. inhibition, % at 15 µM. hit rate 1.1% among 330,000. AID 652115, 2013; in the data active = inhibition above about 15%
ERAP1 HTS inh: human ERAP1 aminopeptidase inhibitors, primary screen, biochemical, single point, plate reader | Endoplasmic reticulum aminopeptidase 1 (Homo sapiens), Q9NZ08 | recombinant ERAP1, Leu-AMC fluorescence, 60 min | inhibition, % at 10.7 µM | hit rate 0.15% among 340,000 | AID 652197, 2013;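 active = mean replicate inhibition of at least 30%, or all replicates individually reaching that 30% level; inactive = mean below 30% and not every replicate reaching it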
Of the large screens only hits and unclear results are named; the others gave an inactive call.

COc1ccc(C(C(=O)NC2CCCCC2)n2c(=O)c(-c3cc4ccccc4[nH]3)nc3ccccc32)cc1 (centres undefined)	none (no result: ERAP1 HTS inh)
COC(=O)c1c(C)[nH]c(O)c1C=Nc1ccc(Oc2ccccc2)cc1	FGF22 binding 44
CC(C)NC(=O)Nc1ccc2c(c1)CC(=O)N([C@@H](C)CO)C[C@@H](C)[C@@H](CN(C)C(=O)Nc1ccc(C(F)(F)F)cc1)O2	none
C[C@@H]1CN(C)C(=O)Cc2ccccc2O[C@@H]1CN(C)C	none (no result: Casp6 inh, FGF22 binding, SIRT5 inh, ERAP1 HTS inh)
CCc1ccccc1NCC(=O)Nc1ccccc1C(=O)OC	FGF22 binding 43.8
COc1ccc(CN(C)C[C@@H]2Oc3ccc(NS(=O)(=O)c4ccc(OC)cc4)cc3CC(=O)N([C@@H](C)CO)C[C@H]2C)cc1	none
C/C(=N\Nc1ccc(C(=O)O)cc1)c1ccc2c(c1)Nc1ccccc1S2	SIRT5 inh 24.1
C[C@@H]1CN([C@H](C)CO)C(=O)c2cc(NC(=O)NC3CCCCC3)ccc2O[C@@H](C)CCCCO[C@H]1CN(C)S(=O)(=O)c1ccc(Cl)cc1	SIRT5 inh 15 (no result: FGF22 binding)
CC(=O)Oc1ccc(C(=O)Nc2cccc(-c3nnc(-c4ccco4)o3)c2)cc1	none
C[C@@H]1CN([C@@H](C)CO)C(=O)c2cc(NS(=O)(=O)c3ccccc3)ccc2O[C@@H](C)CCCCO[C@H]1CN(C)Cc1ccc(C(F)(F)F)cc1	SIRT5 inh 18 (no result: FGF22 binding)
O=C1C(=Cc2cn(-c3ccccc3)nc2-c2ccc(OCc3ccccc3F)cc2)SC(=S)N1CCS(=O)(=O)O	Casp6 inh 74.9
CNC[C@@H]1OCCCC[C@@H](C)Oc2ccc(NC(=O)Nc3c(C)noc3C)cc2C(=O)N([C@H](C)CO)C[C@@H]1C	none
O=C(Nc1cc(Cl)cc(Cl)c1)N[C@H]1CC[C@H](CCNS(=O)(=O)c2cccc(F)c2)O[C@H]1CO	none
Cc1ccc(SCCC(=O)NNC(=O)c2ccccc2F)cc1	FGF22 binding 43.4 (no result: INS-1E GSIS act, SIRT5 inh)
NC(=N\N=Cc1ccccc1)/C(N)=N/N=Cc1ccccc1	FGF22 binding 44 (no result: INS-1E GSIS act, SIRT5 inh)
COc1cc(NC(=O)c2cccc(C)c2)ccc1NC(=O)c1cc2ccccc2o1	INS-1E GSIS act 83 (no result: Casp6 inh)
COc1ccc(-c2ccnc3ncnn23)cc1	FGF22 binding 42.9
C[C@@H]1CCCCO[C@@H](CN(C)Cc2ccc(Cl)c(Cl)c2)[C@@H](C)CN([C@H](C)CO)C(=O)c2cc(NS(=O)(=O)c3ccc(F)cc3)ccc2O1	none
Nc1c(C(=O)NCc2cccs2)nnn1CC(=O)Nc1cccc(Cl)c1	FGF22 binding 43
CNc1nc(Nc2ccccc2)nc(OCC(F)(F)F)n1	INS-1E GSIS act 76.3
O=C(Nc1ccc(-c2ccccc2)cc1)[C@H]1[C@H](CO)[C@H]2Cn3c(cccc3=O)[C@H]2N1CC1CCCC1	none
Cc1cccc(C(=O)Nc2cccc(NC(=O)c3ccccc3)c2)c1	Casp6 inh 54
O=c1[nH]c2cc([N+](=O)[O-])c([N+](=O)[O-])cc2[nH]c1=O	none
Cc1ccc(S(=O)(=O)NCC[C@@H]2CC[C@@H](NS(=O)(=O)c3ccccc3Cl)[C@H](CO)O2)cc1	none
C[C@@H]1CN([C@@H](C)CO)S(=O)(=O)c2ccc(C#C[C@@H](C)O)cc2O[C@@H]1CN(C)C(=O)Nc1ccccc1	none
Cc1sc(NC(=O)c2ccco2)c(CN2CCN(c3ccc(F)cc3)CC2)c1C	none (no result: FGF22 binding)
COc1cc(C)c(/C=C(\C#N)C(=O)Nc2cccc(C)c2)cc1C(C)C	FGF22 binding 44
O=C(Nc1ncccc1Cl)c1cc2ccccc2o1	SIRT5 inh 20
Cn1c(=O)cc(SCC(=O)N2CCN(C3CCCCC3)CC2)c2ccccc21	SIRT5 inh 16.8
CCC1=[N+](C)c2cccc3cccc(c23)N1C	ERAP1 HTS inh 36.3

Source: PubChem BioAssay (Broad Institute)
